Experimental data from article PMC9911399, “Two distinct binding modes provide the RNA-binding protein RbFox with extraordinary sequence specificity”.
Residue numbers refer to the chain shown, from its start. The full ranking holds about 16,000 sequences; the median of “ka relative to ugcaugu” is about 0.096, and the highest 2% start at about 0.35. The list comes from a sample in which the highest values are over-represented; it also holds similar and randomly drawn sequences.

T1: RBFOX1 RRM RbFoxmut (Fox-RRM*) (Homo sapiens, UniProt Q9NWB1 109-208, R118D;E147R;N151S;E152T)
T1 sequence: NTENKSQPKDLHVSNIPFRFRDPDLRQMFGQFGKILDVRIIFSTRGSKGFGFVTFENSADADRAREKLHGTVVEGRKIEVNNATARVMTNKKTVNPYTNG

B1: CCUUAUC (DNA:RNA)
RNA: GGGAGACCGGAAUUCAGAUUGUCCCCUUAUCUUAAAUCCCGUCGUAGCCACCA
DNA 1: CAATCTGAATTCCGGTCTCCC
DNA 2: TGGTGGCTACGACGGGATT
B2: AAAUGUC (DNA:RNA)
RNA: B1 RNA with C25A, C26A, U27A, A29G
DNA 1: CAATCTGAATTCCGGTCTCCC
DNA 2: TGGTGGCTACGACGGGATT
B3: CUAUAGG (DNA:RNA)
RNA: B1 RNA with C26U, U27A, U30G, C31G
DNA 1: CAATCTGAATTCCGGTCTCCC
DNA 2: TGGTGGCTACGACGGGATT
B4: CUGCGUG (DNA:RNA)
RNA: B1 RNA with C26U, U27G, U28C, A29G, C31G
DNA 1: CAATCTGAATTCCGGTCTCCC
DNA 2: TGGTGGCTACGACGGGATT
B5: CCUAGCA (DNA:RNA)
RNA: B1 RNA with U28A, A29G, U30C, C31A
DNA 1: CAATCTGAATTCCGGTCTCCC
DNA 2: TGGTGGCTACGACGGGATT
B6: GUCGUGC (DNA:RNA)
RNA: B1 RNA with C25G, C26U, U27C, U28G, A29U, U30G
DNA 1: CAATCTGAATTCCGGTCTCCC
DNA 2: TGGTGGCTACGACGGGATT
B7: UUGUUGC (DNA:RNA)
RNA: B1 RNA with C25U, C26U, U27G, A29U, U30G
DNA 1: CAATCTGAATTCCGGTCTCCC
DNA 2: TGGTGGCTACGACGGGATT
B8: UCCGUGC (DNA:RNA)
RNA: B1 RNA with C25U, U27C, U28G, A29U, U30G
DNA 1: CAATCTGAATTCCGGTCTCCC
DNA 2: TGGTGGCTACGACGGGATT
B9: UUGCUUG (DNA:RNA)
RNA: B1 RNA with C25U, C26U, U27G, U28C, A29U, C31G
DNA 1: CAATCTGAATTCCGGTCTCCC
DNA 2: TGGTGGCTACGACGGGATT
B10: GUGCUUG (DNA:RNA)
RNA: B1 RNA with C25G, C26U, U27G, U28C, A29U, C31G
DNA 1: CAATCTGAATTCCGGTCTCCC
DNA 2: TGGTGGCTACGACGGGATT
B11: UCCUUGC (DNA:RNA)
RNA: B1 RNA with C25U, U27C, A29U, U30G
DNA 1: CAATCTGAATTCCGGTCTCCC
DNA 2: TGGTGGCTACGACGGGATT
B12: CGGGAUC (DNA:RNA)
RNA: B1 RNA with C26G, U27G, U28G
DNA 1: CAATCTGAATTCCGGTCTCCC
DNA 2: TGGTGGCTACGACGGGATT
B13: GUAUCGU (DNA:RNA)
RNA: B1 RNA with C25G, C26U, U27A, A29C, U30G, C31U
DNA 1: CAATCTGAATTCCGGTCTCCC
DNA 2: TGGTGGCTACGACGGGATT
B14: GUCCCGU (DNA:RNA)
RNA: GGGAGACCGGAAUUCAGAUUGUCCGUCCCGUUUAAAUCCCGUCGUAGCCACCA
DNA 1: CAATCTGAATTCCGGTCTCCC
DNA 2: TGGTGGCTACGACGGGATT
B15: UGAUAUA (DNA:RNA)
RNA: B1 RNA with C25U, C26G, U27A, C31A
DNA 1: CAATCTGAATTCCGGTCTCCC
DNA 2: TGGTGGCTACGACGGGATT
B16: CGUCCGU (DNA:RNA)
RNA: B14 RNA with G25C, U26G, C27U
DNA 1: CAATCTGAATTCCGGTCTCCC
DNA 2: TGGTGGCTACGACGGGATT
B17: CGUAUCG (DNA:RNA)
RNA: B1 RNA with C26G, U28A, A29U, U30C, C31G
DNA 1: CAATCTGAATTCCGGTCTCCC
DNA 2: TGGTGGCTACGACGGGATT
B18: UGAUAUG (DNA:RNA)
RNA: B1 RNA with C25U, C26G, U27A, C31G
DNA 1: CAATCTGAATTCCGGTCTCCC
DNA 2: TGGTGGCTACGACGGGATT
B19: GGAUUGU (DNA:RNA)
RNA: B14 RNA with U26G, C27A, C28U, C29U
DNA 1: CAATCTGAATTCCGGTCTCCC
DNA 2: TGGTGGCTACGACGGGATT
B20: UGAUAUC (DNA:RNA)
RNA: B1 RNA with C25U, C26G, U27A
DNA 1: CAATCTGAATTCCGGTCTCCC
DNA 2: TGGTGGCTACGACGGGATT
B21: CACCGGA (DNA:RNA)
RNA: B14 RNA with G25C, U26A, C29G, U31A
DNA 1: CAATCTGAATTCCGGTCTCCC
DNA 2: TGGTGGCTACGACGGGATT
B22: CGGAUUG (DNA:RNA)
RNA: B1 RNA with C26G, U27G, U28A, A29U, C31G
DNA 1: CAATCTGAATTCCGGTCTCCC
DNA 2: TGGTGGCTACGACGGGATT
B23: GUAUUGU (DNA:RNA)
RNA: B14 RNA with C27A, C28U, C29U
DNA 1: CAATCTGAATTCCGGTCTCCC
DNA 2: TGGTGGCTACGACGGGATT
B24: GUCCGGA (DNA:RNA)
RNA: B14 RNA with C29G, U31A
DNA 1: CAATCTGAATTCCGGTCTCCC
DNA 2: TGGTGGCTACGACGGGATT
B25: AUUCGUU (DNA:RNA)
RNA: B14 RNA with G25A, C27U, C29G, G30U
DNA 1: CAATCTGAATTCCGGTCTCCC
DNA 2: TGGTGGCTACGACGGGATT
B26: UUAGGAG (DNA:RNA)
RNA: B14 RNA with G25U, C27A, C28G, C29G, G30A, U31G
DNA 1: CAATCTGAATTCCGGTCTCCC
DNA 2: TGGTGGCTACGACGGGATT
B27: AGGCUCU (DNA:RNA)
RNA: B14 RNA with G25A, U26G, C27G, C29U, G30C
DNA 1: CAATCTGAATTCCGGTCTCCC
DNA 2: TGGTGGCTACGACGGGATT
B28: CGCGGGG (DNA:RNA)
RNA: B14 RNA with G25C, U26G, C28G, C29G, U31G
DNA 1: CAATCTGAATTCCGGTCTCCC
DNA 2: TGGTGGCTACGACGGGATT
B29: UCCAGCA (DNA:RNA)
RNA: B1 RNA with C25U, U27C, U28A, A29G, U30C, C31A
DNA 1: CAATCTGAATTCCGGTCTCCC
DNA 2: TGGTGGCTACGACGGGATT
B30: GGAUCGG (DNA:RNA)
RNA: B14 RNA with U26G, C27A, C28U, U31G
DNA 1: CAATCTGAATTCCGGTCTCCC
DNA 2: TGGTGGCTACGACGGGATT
B31: CACCACG (DNA:RNA)
RNA: B1 RNA with C26A, U27C, U28C, U30C, C31G
DNA 1: CAATCTGAATTCCGGTCTCCC
DNA 2: TGGTGGCTACGACGGGATT

Molecular target: T1, RBFOX1 RRM RbFoxmut (Fox-RRM*)
Experiment: EMSA; HiTS-Eq, 1 nM pool, 10 min; buffer printed only for the single-RNA assays: 10 mM Tris pH 7.5, 150 mM NaCl, 3.4 mM EDTA, 0.001% NP-40, 30 C
Conditions: tags: His6 N-terminal (pET28a); label: 5' 32P
Method in brief: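 Relative association constants, normalised to the cognate motif, were derived by comparing read counts of each RNA species with those of the control reaction. The RNA sequenced was the free fraction, separated by 8% native PAGE after a 10 min equilibration in 50 µL of 1 nM 5′-radiolabelled RNA (7 randomized nucleotides) with increasing concentrations of purified wild-type or mutant RbFox RRM.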

| Binder | binding signal |
| --- | --- |
| B1 | 0.0522 KA relative to UGCAUGU |
| B2 | 0.145 KA relative to UGCAUGU |
| B3 | 0.0751 KA relative to UGCAUGU |
| B4 | 0.232 KA relative to UGCAUGU |
| B5 | 0.119 KA relative to UGCAUGU |
| B6 | 0.167 KA relative to UGCAUGU |
| B7 | 0.148 KA relative to UGCAUGU |
| B8 | 0.084 KA relative to UGCAUGU |
| B9 | 0.503 KA relative to UGCAUGU |
| B10 | 0.511 KA relative to UGCAUGU |
| B11 | 0.108 KA relative to UGCAUGU |
| B12 | 0.141 KA relative to UGCAUGU |
| B13 | 0.461 KA relative to UGCAUGU |
| B14 | 0.11 KA relative to UGCAUGU |
| B15 | 0.0947 KA relative to UGCAUGU |
| B16 | 0.119 KA relative to UGCAUGU |

| Binder | binding signal |
| --- | --- |
| B17 | 0.263 KA relative to UGCAUGU |
| B18 | 0.437 KA relative to UGCAUGU |
| B19 | 0.39 KA relative to UGCAUGU |
| B20 | 0.145 KA relative to UGCAUGU |
| B21 | 0.0666 KA relative to UGCAUGU |
| B22 | 0.522 KA relative to UGCAUGU |
| B23 | 0.309 KA relative to UGCAUGU |
| B24 | 0.0725 KA relative to UGCAUGU |
| B25 | 0.134 KA relative to UGCAUGU |
| B26 | 0.129 KA relative to UGCAUGU |
| B27 | 0.0577 KA relative to UGCAUGU |
| B28 | 0.0735 KA relative to UGCAUGU |
| B29 | 0.123 KA relative to UGCAUGU |
| B30 | 0.176 KA relative to UGCAUGU |
| B31 | 0.125 KA relative to UGCAUGU |
